USP28 block = blocks human USP28 ubiquitin-rhodamine cleavage; purified USP28, Ub-rhodamine cleavage fluorescence, 30 min; Q96RU2; actives 3% (n = 47,000); inhibition, % at 25 µM
OTUD3 block = blocks human OTUD3 ubiquitin-rhodamine cleavage; AID 1645858; inhibition, % at 25 µM; purified OTUD3, Ub-rhodamine fluorescence, 2 h; actives 0.7% (n = 47,000)
USP17 inh = inhibitors of human USP17 deubiquitinase; A8MUK1; purified USP17, Ub-rhodamine cleavage fluorescence, 3 h; inhibition, % at 50 µM; actives 6.5% (n = 47,000); AID 1645855
USP30 block = blocks human USP30 ubiquitin-rhodamine cleavage. inhibition, % at 25 µM. actives 5.3% (n = 47,000). purified USP30, Ub-rhodamine cleavage fluorescence. Q70CQ3
Target sequence (Q70CQ3 whole entry, looked up): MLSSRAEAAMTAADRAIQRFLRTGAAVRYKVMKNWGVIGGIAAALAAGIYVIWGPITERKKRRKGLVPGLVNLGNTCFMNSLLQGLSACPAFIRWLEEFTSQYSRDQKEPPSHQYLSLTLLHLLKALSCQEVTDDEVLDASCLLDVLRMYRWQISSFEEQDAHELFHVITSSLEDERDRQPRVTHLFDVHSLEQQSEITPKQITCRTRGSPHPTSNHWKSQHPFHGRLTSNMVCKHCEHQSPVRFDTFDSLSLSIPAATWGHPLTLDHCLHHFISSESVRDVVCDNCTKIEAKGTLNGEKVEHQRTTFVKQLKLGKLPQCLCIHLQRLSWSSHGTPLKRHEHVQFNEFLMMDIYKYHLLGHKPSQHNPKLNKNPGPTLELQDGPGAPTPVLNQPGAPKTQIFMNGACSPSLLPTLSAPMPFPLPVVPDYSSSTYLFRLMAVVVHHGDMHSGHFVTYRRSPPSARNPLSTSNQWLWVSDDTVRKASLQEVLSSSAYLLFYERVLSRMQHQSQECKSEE
Starred values were filed as active, the others as inactive; i = inactive; · = not tested or not shown. Only some compounds are listed: those with a hit (about 11% of all), similar ones and a draw of the others. Cut-off read from the data, not from the text of the source: active = inhibition above about 30%; inactive = the rest.

SMILES	USP28 block	OTUD3 block	USP17 inh	USP30 block
CCOc1ccc(-n2nnnc2-c2ccccn2)cc1	10.3	16.6	5.3	30.6*
C=Cc1ccc(Cn2cc(S(=O)(=O)N3CCOCC3)ccc2=O)cc1	14.2	3.7	56.9*	-43.9
COc1ccc2c(c1)C/C(=C/c1ccc(OC)cc1OC)CC2=O	4.2	3.7	11.6	13.8
Cc1ccc(Cn2c(C(=O)O)c(CNCc3ccco3)c3ccccc32)cc1	13.0	0.9	35.1*	-18.8
O=C(/C=C/c1ccccc1)N1CCN(C2=NS(=O)(=O)c3ccccc32)CC1	0.2	21.8	-0.3	79.8*
CC(=O)Nc1ccc(S(=O)(=O)N(C)Cc2cc3ccccc3[nH]c2=O)cc1	8.9	-9.4	-6.1	-6.0
O=C(NCc1ccc2c(c1)OCO2)c1ccccc1OCc1ccc(F)cc1	17.1	20.4	32.5*	30.8*
COc1ccccc1NC(=O)N1CCN(CCc2ccccc2)CC1	0.6	3.1	3.9	16.9
O=c1c2ccccc2n(Cc2ccccc2)c(=O)n1Cc1nc(-c2ccccc2)no1	15.3	19.7	11.3	30.1*
CCc1nc2sc3c(NCCN4CCOCC4)ncnc3c2c2c1COC(C)(C)C2	-6.7	-0.1	5.1	-0.3
COc1ccc(OC)c(CCNC(=O)c2ccc3c(=O)n4c(nc3c2)CCCC4)c1	13.6	13.2	11.6	17.4
O=C(Cn1c(=O)n(Cc2ccccc2)c(=O)c2ncccc21)N1CCCc2ccccc21	-7.6	-14.6	-2.7	-9.5
O=C(Nc1ccc2sccc2c1)c1ccc(F)cc1	9.6	-0.2	49.1*	57.7*
O=S(=O)(c1ccc2c(c1)OCCO2)N(Cc1ccccc1)Cc1nnc(-c2ccccc2)o1	23.4	21.5	·	74.3*
CC(=O)N1[C@@H](CNC(=O)c2cc(C(C)C)[nH]n2)C[C@@]2(C)[C@@H](O)CCCC[C@@H]12	-17.4	-2.7	-9.5	1.9
Cc1ccc(S(=O)(=O)N2CCC(C(=O)OCC(=O)Nc3ccc(OC(F)(F)F)cc3)CC2)cc1C	12.8	26.6	30.7*	42.6*
Cc1ccc2[nH]c(=O)c(-c3nc4ccc(C)cn4c3NCc3ccc(F)cc3)cc2c1	11.8	9.2	75.7*	2.2
O=C(NCc1csc2ccccc12)c1ccc(Cl)cc1	11.2	-3.4	22.9	45.4*
COc1ccc(S(=O)(=O)n2cc3c(=O)n(C(C)C)c(=O)n(C(C)C)c3n2)cc1	9.8	-7.0	-9.2	-10.3
COc1ccccc1CNS(=O)(=O)c1cc(-c2[nH]ncc2C(=O)N(C)C)oc1C	-3.1	2.2	5.7	-3.9
CC(C)[C@H]1CC[C@@]2(CO2)[C@H]2C(=O)OCC(C(=O)O)=C[C@H]12	71.2*	55.0*	72.7*	63.9*
CN(C)C(=O)N1CCN(S(=O)(=O)c2ccc(Cl)cc2)CC2(CNC(=O)C2)C1 (stereo not drawn)	3.4	15.6	8.2	16.1
CC(C)CCN1C(=O)C2C(C(=O)Nc3ccc(F)cc3)C3(C)C=CC2(O3)C1C(=O)NC1CCCCC1 (stereo not drawn)	17.5	13.4	23.8	36.3*
CC(CCc1ccccc1)NC(=O)Cn1c(=O)c2cccn2c2ccccc21 (stereo not drawn)	14.9	21.1	82.3*	19.5
c1ccc(CCN2CCn3c(nc4ccccc43)C2)cc1	-226.2	-177.8	-156.2	i
SMILES	USP28 block	OTUD3 block	USP17 inh	USP30 block
O=C1C/C(=C\c2cccc([N+](=O)[O-])c2)Cc2ccccc21	29.9	5.3	7.5	38.4*
NC(=O)c1cccc(OCCOc2ccccc2)c1	15.1	0.2	24.1	48.6*
O=C(NCc1ccncc1)c1cnc2ccccc2n1	-10.6	-7.5	-15.1	-14.3
CCCCN1Cc2sc(NC(=O)Nc3ccccc3C)nc2C1=O	1.5	-1.6	4.3	8.1
Cc1ccc(C(=O)Nc2c(-c3ccc4c(c3)OCO4)c(=O)c3ccccc3n2C)cc1	45.6*	8.4	37.2*	-4.9
CC(C)(C)C(=O)NC(c1ccccc1)c1nnc(N2CCOCC2)o1 (stereo not drawn)	73.7*	12.4	3.7	2.9
CCCCN1CNc2c(c(=O)[nH]c(=O)n2CCc2ccccc2)C1	1.8	5.8	2.9	10.7
CCOc1ccc(/C=C(/C(N)=O)c2nnc3n2CCCCC3)c(O)c1	0.8	3.2	-2.7	15.2
Cn1c(SCC(=O)NC2CCCC2)nnc1-c1nc(-c2ccccc2)no1	6.4	12.4	15.8	24.3
COc1ccc(-c2cc3c(=O)n(CC(=O)Nc4ccc(Cl)cc4)ccn3n2)cc1	11.2	14.5	18.7	19.2
CCOc1ccc2nc(SCc3cn4cc(Cl)ccc4n3)[nH]c2c1	40.8*	1.7	9.5	21.2
CCOc1ccc(CCNC(=O)c2ccc3c(SCC(=O)O)c4c(nc3c2)CCC4)cc1OCC	42.1*	28.6	33.7*	-4.4
CCCCN1Cc2sc(NC(=O)Nc3ccccc3F)nc2C1=O	0.4	4.6	32.5*	1.1
O=C(Nc1cccc(S(=O)(=O)N2CCCC2)c1)c1ccc2c(=O)n3c(nc2c1)CCCCC3	61.6*	1.0	19.7	26.8
O=C(NCc1ccc2c(c1)OCO2)c1cc([N+](=O)[O-])ccc1N1CCCCC1	23.0	24.3	5.7	32.9*
CNC(=O)c1c2n(c3ncccc13)CCN(S(=O)(=O)c1ccc(C(C)(C)C)cc1)C2	-15.9	-16.2	-23.7	-32.1
O=C(Cn1cc(-c2ccccc2)oc1=O)NCc1ccccc1Cl	25.6	11.9	10.2	1.7
COc1cc(OC)cc(-c2nc(-c3cn(-c4cccc(F)c4)nn3)no2)c1	22.0	21.5	0.9	64.6*
COc1cccc(Nc2nc(NCc3ccccc3)nc3c2cnn3C)c1	39.5*	-16.3	27.4	-29.6
CC(=O)N1CCCCCC1C1CCN(Cc2ccc(C#N)cc2F)CC1 (stereo not drawn)	4.4	3.9	-5.7	-2.3
O=C(N[C@@H](Cc1ccccc1)C(=O)N1CCN(Cc2ccccc2)CC1)c1cccnc1	-3.2	-2.8	-0.2	-1.4
O=C(NCCN1CCCC1)C1CCN(c2cnc(N3CCCCC3)nc2)CC1	77.7*	-17.6	-24.9	-43.5
O=C(Cn1c(=O)n(CCC(=O)NC2CCCC2)c(=O)c2ccccc21)NCc1ccccc1Cl	-4.8	10.9	10.4	21.1
CCNc1nc(N2CCCCCC2)nc(-n2cnc(SC)n2)n1	19.9	18.5	10.6	30.4*
NS(=O)(=O)c1ccc(CCNC(=O)C(=O)c2c[nH]c3ccccc23)cc1	35.6*	7.3	9.9	14.9
O=C(O[C@@H]1C[C@H]2C(=O)N[C@H](Cc3ccccc3)C(=O)N2C1)c1ccccc1	2.8	4.3	8.2	10.8
O=C(C[C@@H]1CCN2C[C@@H]1CCCOc1ccccc1CN(C(=O)COc1ccccc1)CC2=O)N1CCOCC1	54.6*	2.3	71.4*	79.2*
COc1cc2c(=O)n(CCCC(=O)NCC3CCCO3)c(=O)n(CC(=O)NC3CCCCC3)c2cc1OC (stereo not drawn)	11.1	10.4	3.3	33.1*
O=C(CCn1cnc2ccccc2c1=O)Nc1ccc(Cl)cc1	20.8	7.5	40.0*	13.6
Cc1ccc(NC(=O)c2cc(-c3cccnc3)n(-c3ccccc3)n2)nc1	15.8	4.1	31.8*	51.0*

Screening results from PubChem BioAssay.
